The source of these data is PubChem BioAssay (NCI).

The panel holds about 79,000 compounds, 15% with a hit somewhere; the sample as a whole holds those more often. Values without a mark were called inactive. Active and inactive are the calls of the source. Rule as the data show it: active = growth inhibition above about 70%; inactive = the rest.

A short description of assay [1]: NCI Yeast Anticancer Drug Screen. Data for the rad50 strain (AID 155).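 Also: 0% = growth of vehicle-only cultures of the same strain.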 Particulars: S. cerevisiae rad50 strain growth inhibition; at 50.0 µM; stronger effect = higher value. Summed up:
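Yeast carrying a defined DNA repair defect were exposed to test compounds, and growth was compared with vehicle-treated controls to give percent inhibition.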

A short description of assay [2]: NCI Yeast Anticancer Drug Screen. Data for the mec2-1 strain (AID 157). As to conditions: S. cerevisiae mec2-1 strain, at 50.0 µM, stronger effect = higher value. Put shortly:
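Compounds were applied to mec2-1 yeast cells. Their growth was then compared with that of vehicle-treated cultures to give growth inhibition.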

The nature of assay [3]: NCI Yeast Anticancer Drug Screen. Data for the sgs1 mgt1 strain (AID 161).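 Also: 0% = growth of cultures given vehicle only.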 Particulars: S. cerevisiae sgs1 mgt1 strain, at 50.0 µM, stronger effect = higher value. Summed up:
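Growth of a repair-deficient yeast mutant was monitored after compound treatment and expressed as inhibition relative to vehicle-treated cultures.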

Assay [4] can be described thus: NCI Yeast Anticancer Drug Screen. Data for the cln2 rad14 strain (AID 165).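 Also: 0% = growth equal to vehicle treated cultures.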 As to conditions: S. cerevisiae cln2 rad14 strain, at 50.0 µM, stronger effect = higher value. Put shortly:
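Strain: cln2 rad14 yeast, altered in cell cycle control and DNA damage repair. Read-out: growth inhibition vs vehicle.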

The nature of assay [5]: NCI Yeast Anticancer Drug Screen. Data for the bub3 strain (AID 167). As to conditions: S. cerevisiae bub3 mutant strain, at 50.0 µM, stronger effect = higher value. Summed up:
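Compounds were applied to a genetically altered yeast strain carrying a cell-cycle control defect. Growth inhibition was scored against vehicle-treated controls.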

A short description of assay [6]: NCI Yeast Anticancer Drug Screen. Data for the mlh1 rad18 strain (AID 175). Particulars: S. cerevisiae mlh1 rad18 strain growth inhibition; at 50.0 µM; stronger effect = higher value. Summed up: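 A repair-deficient yeast strain is exposed to test compound, and growth is scored relative to vehicle-treated controls.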

As to `Cc1ccc(S(=O)(=O)N/N=C/C(C)c2cccnc2)cc1` (stereo not drawn), the growth inhibition in assay [1] is -9%; in assay [2] it was 6.8%; in assay [3], 4%; in assay [4], 13.6%; in assay [5], 5.9%; in assay [6], 7.05%.

Regarding `COC(=O)c1cc(C)n(C)c(=O)c1C#N`, the growth inhibition in assay [1] is 12.6%; in assay [2], 12.5%; in assay [3] it was -0.85%; in assay [4], 22.1%; in assay [5], 13.9%; in assay [6], 2.9%.

As for `CCOP(=O)(OCC)C(Cc1ccc(OC)c(OC)c1)N=C(c1ccccc1)c1ccccc1` (stereo not drawn), the growth inhibition in assay [1] was 4.8%; in assay [2], -5.7%; in assay [3] it was -12.2%; in assay [4] it was -13.3%; in assay [5], -7.55%; in assay [6], -7.9%.

Regarding `COC(=O)/C=C(/C)c1ccccc1`, the growth inhibition was 1.7% in assay [1]; 2.3% in assay [2]; 0.9% in assay [3]; 5.65% in assay [4]; 1.45% in assay [5]; -3.5% in assay [6].

Consider `CC(C)N(CCSC(=O)N1c2ccccc2Sc2cccnc21)C(C)C`, for which the growth inhibition in assay [1] was -2%; in assay [2], 0.8%; in assay [3] it was -18.9%; in assay [4], -12.3%; in assay [5], 1.45%; in assay [6] it was 1.6%.

For `C=C(C(=O)O)C1CC[C@@]2(C)CCC[C@@](C)(O)C2C1` (stereo partly drawn), the growth inhibition in assay [1] is 21.1%; in assay [2] it was -5.8%; in assay [3] it was -7.75%; in assay [4], 10.8%; in assay [5], -3.35%; in assay [6], 25.6%.

As for `O=C1c2cccc3c([N+](=O)[O-])ccc(c23)C(=O)N1CC1CCCO1` (stereo not drawn), the growth inhibition in assay [1] was 71.3% (active); in assay [2], 51%; in assay [3], 87.1% (active); in assay [4], 40.8%; in assay [5], 51.8%; in assay [6] it was 73.5% (active).

Consider `CC(=O)NC1C(O)C(O)C(CO)OC1n1ncc(=O)[nH]c1=O` (stereo not drawn), for which the growth inhibition was 13.1% in assay [1]; 22.8% in assay [2]; -14.2% in assay [3]; -18.9% in assay [4]; -20.4% in assay [5]; -37.9% in assay [6].

Take `COc1ccc(CCc2ccc(Cl)cc2)cc1`: the growth inhibition in assay [1] was 6.35%; in assay [2], 6.3%; in assay [3], -5.9%; in assay [4] it was 15.5%; in assay [5], -17.6%; in assay [6], -4.5%.

As for `Cc1[nH]c2ccccc2c1C(c1ccccc1O)c1c(C)[nH]c2ccccc12`, the growth inhibition in assay [1] is 20.6%; in assay [2] it was 23.4%; in assay [3], 14.2%; in assay [4], 18.6%; in assay [5], 13.2%; in assay [6], 33.4%.

With `Cc1ccc(S(=O)(=O)C(Cl)(SCl)Sc2ccccc2)cc1` (stereo not drawn), the growth inhibition in assay [1] was 64%; in assay [2], 41.2%; in assay [3] it was 74.9% (active); in assay [4], 47.3%; in assay [5] it was 46.4%; in assay [6], 77.9% (active).

As for `CCc1ccc(NC(=O)c2ccc(C(=O)Nc3ccc(CC)cc3)cc2)cc1`, the growth inhibition is 3.2% in assay [1]; 6.6% in assay [2]; 8.4% in assay [3]; 14.1% in assay [4]; 13.4% in assay [5]; 5.1% in assay [6].

With `O=C1C/C(=C\c2cccc([N+](=O)[O-])c2)C(=O)N1`, the growth inhibition in assay [1] was 9.7%; in assay [2], 11.3%; in assay [3], -5.4%; in assay [4], -11.3%; in assay [5], -2.8%; in assay [6] it was -3.2%.

Regarding `Nc1cnc(Nc2cccc3ccccc23)o1`, the growth inhibition in assay [1] is -26.3%; in assay [2], -35.3%; in assay [3], -14.1%; in assay [4], 0.35%; in assay [5] it was 8.85%; in assay [6], -15.7%.

On to `O=c1cc[nH]c2c(Cl)cccc12`, for which the growth inhibition in assay [1] was -8.15%; in assay [2] it was -20.9%; in assay [3] it was -5.05%; in assay [4] it was 0.95%; in assay [5] it was 2%; in assay [6], -2.9%.

Regarding `CC(=O)CC(C)(C)c1cc(CC(C)(C)C(N)=O)on1`, the growth inhibition in assay [1] was 0.75%; in assay [2], 0.25%; in assay [3], 17.4%; in assay [4], 11.2%; in assay [5], 11.3%; in assay [6], 17.2%.

For `COc1cccc(C2NC(=O)c3c(n[nH]c3N)S2)c1O` (stereo not drawn), the growth inhibition was -14.8% in assay [1]; -43.4% in assay [2]; -10.5% in assay [3]; -6.55% in assay [4]; 5.85% in assay [5]; -40.1% in assay [6].

In the case of `CC1=CC[C@](C)(O)[C@@]2(C)CC[C@H]3C(=C(C)C)C(=O)C[C@]3(C)C[C@H]12`, the growth inhibition was 9% in assay [1]; 1.3% in assay [2]; 19.9% in assay [3]; 33.4% in assay [4]; 10.2% in assay [5]; 17.5% in assay [6].

`CCC(SC)C(=O)N(C)c1ccccc1` (stereo not drawn): the growth inhibition in assay [1] is -8.5%; in assay [2], -15.3%; in assay [3], 1.25%; in assay [4], -10.3%; in assay [5], -13.1%; in assay [6], -3%.

On to `c1cncc(CNc2ncn[nH]2)c1`, for which the growth inhibition in assay [1] was -2.5%; in assay [2] it was 8.3%; in assay [3] it was -24.1%; in assay [4], -50.3%; in assay [5] it was -24.9%; in assay [6], -29.8%.

Take `CC1=NN(C(=O)c2cccnc2)C(=O)C1N=Nc1ccc(S(=O)(=O)Nc2ccccn2)cc1` (stereo not drawn): the growth inhibition in assay [1] is 25.6%; in assay [2], -8.75%; in assay [3], 4.75%; in assay [4], 11.4%; in assay [5], -1.6%; in assay [6] it was 1.8%.

In the case of `C=C1CC[N+]2(CCCC)CCCC12` (stereo not drawn), the growth inhibition in assay [1] was 4.85%; in assay [2], 29.2%; in assay [3] it was 16.2%; in assay [4] it was -4.1%; in assay [5], 41.6%; in assay [6], 1%.

Take `O=C1C2=Cc3ccccc3OC2(O)Oc2cc(O)ccc21` (stereo not drawn): the growth inhibition in assay [1] is 10.5%; in assay [2] it was 11.2%; in assay [3] it was 0.05%; in assay [4] it was -4.1%; in assay [5] it was -2.15%; in assay [6], -36.6%.

Regarding `CCc1cccc(CC)c1NC(=O)CC1SC(N)=NC1=O` (stereo not drawn), the growth inhibition in assay [1] is -4.45%; in assay [2], -19.2%; in assay [3] it was -1.95%; in assay [4] it was 9.8%; in assay [5] it was 15.7%; in assay [6], -24.9%.

Regarding `COc1cc(C(C)(C)C)c2oc3c(c2c1)C(=O)C(C(C)(C)C)=CC3(OC)OC`, the growth inhibition was 13.4% in assay [1]; -6.75% in assay [2]; -17% in assay [3]; 6.4% in assay [4]; 2.25% in assay [5]; -1.65% in assay [6].

In the case of `COc1nc(Cl)nc(C(N)=O)c1N`, the growth inhibition in assay [1] is 7.95%; in assay [2], 9.9%; in assay [3], -11.5%; in assay [4] it was -11.1%; in assay [5] it was -2.65%; in assay [6], -4.85%.

Take `CS(=O)(=O)CCCCCCCCCCC(=O)O`: the growth inhibition in assay [1] was -5.4%; in assay [2], 13.6%; in assay [3], 3.4%; in assay [4] it was 3.95%; in assay [5] it was 10.4%; in assay [6] it was 15.4%.

For the compound `CCOC(=O)C1=C(OC(OCC)C([Se]c2ccccc2)C(C)C)CCC1` (stereo not drawn), the growth inhibition in assay [1] was 65.8%; in assay [2] it was 33.5%; in assay [3] it was 65.2%; in assay [4] it was 42.2%; in assay [5], 58.6%; in assay [6], 51%.

With `O=[N+]([O-])c1ccc(N/N=C/CCCCl)c([N+](=O)[O-])c1`, the growth inhibition was 6.6% in assay [1]; -17.3% in assay [2]; 13.2% in assay [3]; 12.4% in assay [4]; 11.1% in assay [5]; 9.05% in assay [6].

With `CN(C)c1ccc(-c2nc(N)nc3c2CCCC3)cc1`, the growth inhibition in assay [1] is -12.7%; in assay [2], -12.2%; in assay [3], -13.3%; in assay [4], 22.4%; in assay [5], -6%; in assay [6], -34.2%.

With `COc1cc(/C=N/NC(N)=O)cc(OC)c1O`, the growth inhibition in assay [1] was -0.6%; in assay [2], -11.8%; in assay [3] it was -34.4%; in assay [4] it was -14.6%; in assay [5] it was 33.3%; in assay [6], -4.75%.

Turning to `Cc1ccc(N=Nc2ccc(C)cc2NC(=O)CCl)cc1`, the growth inhibition was -17.7% in assay [1]; -15.8% in assay [2]; -21.9% in assay [3]; -21.9% in assay [4]; 3.2% in assay [5]; -15.2% in assay [6].

`O=[N+]([O-])C(CO)(CO)c1ccccc1`: the growth inhibition is 25.3% in assay [1]; 2.4% in assay [2]; 6% in assay [3]; 18.8% in assay [4]; 3.55% in assay [5]; 15.7% in assay [6].

As to `O=C1CC(c2ccccc2)Oc2cc(O)cc(O)c21` (stereo not drawn), the growth inhibition in assay [1] is 9.1%; in assay [2] it was -30.8%; in assay [3], 9.2%; in assay [4], 22.6%; in assay [5] it was -14.4%; in assay [6], 16.7%.

Turning to `Nc1cc(C(F)(F)F)cc(C(F)(F)F)c1`, the growth inhibition in assay [1] was -6.2%; in assay [2], 1.6%; in assay [3] it was -0.85%; in assay [4], 16.6%; in assay [5] it was -1.4%; in assay [6], -10.4%.

For the compound `Br/C(=N\Nc1nn[nH]n1)c1ccncc1`, the growth inhibition in assay [1] is -15.1%; in assay [2], 1.75%; in assay [3] it was -26.1%; in assay [4] it was -22%; in assay [5], -21.8%; in assay [6] it was -28.9%.

With `CC(C)c1nnnn1C12CC3CC(CC(C3)C1)C2`, the growth inhibition in assay [1] is 2.75%; in assay [2] it was -13.2%; in assay [3], 1%; in assay [4] it was -17.4%; in assay [5] it was -3.3%; in assay [6], 11.5%.

With `O=C(O)C1=C/C(=C\C=[N+]2c3cc(O)c(OC4OC(CO)C(O)C(O)C4O)cc3CC2C(=O)[O-])CC(C(=O)O)N1` (stereo not drawn), the growth inhibition in assay [1] is -10.4%; in assay [2] it was -3.75%; in assay [3], 12.2%; in assay [4], -26.1%; in assay [5], 5.8%; in assay [6] it was 6%.
